Assay results published in PubChem BioAssay (NCATS).
Inconclusive results are not listed. Unmarked numbers belong to inactive results. Active and inactive are the calls of the source. Calls come from the whole dose curve; as a rule, active = well fitted activation curve with a large enough effect; inconclusive = small, poorly fitted or top-dose-only effect, or effect the other way; inactive = flat fitted curve, though single readings scatter.

Assay: Cellular Toxicity (caspase-3) NIH 3T3 (AID 666);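 note: caspase signal read after 16 h compound exposure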
Conditions: NIH 3T3 caspase-3 activation, apoptosis/toxicity, 0% DMSO, 100% is 100 µM tamoxifen; series mostly up to 92.2 µM; caspase-3 activation: at the top concentration
Description: NIH Chemical Genomics Center [NCGC]
NIH Molecular Libraries Screening Centers Network [MLSCN]
National Institutes of Environmental Health Sciences [NIEHS]
National Toxicology Program [NTP]
We have developed a 1536-well cell-based assay for quantitative high throughput screening (qHTS) against a number of cell lines to determine in vitro caspase 3/7 of small molecules. This particular assay uses the NIH 3T3 cell line which is derived from mouse fibroblasts.
NCGC Assay Protocol Summary:
The Caspase-Glo 3/7 assay (Promega) is a homogeneous method to measure caspase-3 and caspase-7 activities in cultured cells. The quantitation of caspase 3/7 activity is based on the cleavage of a peptide-aminoluciferin substrate. After caspase cleaves the substrate the free aminoluciferin is liberated and serves as the substrate of luciferase, which generates the light. The luminescent signal is proportional to amount of caspase 3/7 activity present.
Using the Caspase-Glo 3/7 assay, the amount of caspase 3/7 activity was measured in the NIH 3T3 cell line with complete culture medium following compound treatment for 16 hours. The assay was performed in opaque white 1536-well plates. In the screen, tamoxifen and doxorubicin were used as positive controls. Library compounds were measured for their ability to cause the activation of caspase 3/7 in the cell line, as reflected by an increase in luminescence signal, in a concentration-dependent manner. Data were normalized to the controls for basal activity (DMSO only) and 100% stimulation (100 uM tamoxifen). AC50 values were determined from concentration-response data modeled with the standard Hill equation.
qHTS protocol for caspase 3/7 assay in NIH 3T3 cells
[Step] [Parameter] [Value] [Description]
1. Reagent; 5 uL; 1000 NIH 3T3 cells/well
2. Time; 5 hr; 37 °C incubation
4. Controls; 23 nL; Tamoxifen 0.23 uM to 100 uM & Doxorubicin 7.0 pM to 100 uM
5. Time; 16 hr; 37 °C incubation
6. Reagent; 5 uL; Caspase-Glo 3/7 reagent
7. Time; 20 min; Room Temperature
8. Detection; Luminescence; Viewlux plate reader
Keywords: caspase 3/7, apoptosis, NIH 3T3 cell line, luminescence, NTPHTS, NTPHTS_NCGC, NIEHS, EPA, DSSTox, MLSMR, MLSCN, NIH Roadmap, qHTS, NCGC

Row | Structure (SMILES) | caspase-3 activation | outcome
1 | Nc1ccn([C@H]2CS[C@@H](CO)O2)c(=O)n1 | -0.825% | 
2 | O=C(O)CCC(=O)C(=O)O | -4.92% | 
3 | CC1=C(/C=C/C(C)=C/C=C/C(C)=C/CO)C(C)(C)CCC1 | 5.16% | 
4 | CCOc1ccc2c(c1)C(C)=CC(C)(C)N2 | 1.08% | 
5 | O=S(=O)(O)O |  | inactive
6 | O=CCCCC=O | -1.09% | 
7 | CC(O)CO (stereo unspecified) |  | inactive
8 | CCCCCCCC/C=C\CCCCCCCC(=O)O | -0.374% | 
9 | CCCCC/C=C\C/C=C\CCCCCCCC(=O)O | 0.945% | 
10 | CC(C)(C)NC(=O)[C@@H]1C[C@@H]2CCCC[C@@H]2CN1C[C@@H](O)[C@H](Cc1ccccc1)NC(=O)[C@H](CC(N)=O)NC(=O)c1ccc2ccccc2n1 | 0.491% | 
11 | IC(I)I | -5.68% | 
12 | CCOC(C)=O | -0.119% | 
13 | Cc1ccccc1 |  | inactive
14 | CC(C)=O | -0.933% | 
15 | CC1=C2[C@@H]([C@H](C)CC[C@H]2/C=C(\C)C(=O)O)[C@H](O)C1 | -1.98% | 
16 | CCCCCCCC(=O)O |  | inactive
